Laboratory results reported in the supplement of paper PMC12669032.

Assays:
Assay in all cases: growth AUC relative to DMSO control (median of replicates) (fraction); higher = more growth (less inhibition), active = hit call of the paper
Conditions in all cases: 20 µM; 24 h;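 active = AUC reduced over 20% with Padj below 0.05 in at least 2 of 3 replicates; inactive = otherwise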
[1] = system: Akkermansia muciniphila
Method in brief: (§1)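 Area under the growth curve was normalised to the plate median of solvent-only wells, or to row and column medians on the industrial chemical plate. Growth curves came from anaerobic gut bacterial monocultures in mGAM at 37 °C, seeded at OD600 0.05 with 20 µM compound (1% DMSO), and read at OD600 hourly for 24 h with the minimum OD set to 0. The value is the median of three biological replicates grown on separate days.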

[2] = system: Bacteroides caccae
Method in brief: as §1

[3] = system: Bacteroides clarus
Method in brief: as §1

[4] = system: Bacteroides dorei
Method in brief: as §1

[5] = system: Bacteroides stercoris
Method in brief: as §1

[6] = system: Bacteroides thetaiotaomicron
Method in brief: as §1

[7] = system: Bacteroides uniformis
Method in brief: as §1

[8] = system: Bifidobacterium longum subsp. longum
Method in brief: as §1

[9] = system: Clostridium difficile
Method in brief: as §1

[10] = system: Collinsella aerofaciens
Method in brief: as §1

Measured: growth AUC

O=C(O)Cc1c(Cl)ccc(Cl)c1Cl
inactive: [1] 0.95 | [2] 1 | [3] 0.99 | [4] 1.02 | [5] 0.951 | [6] 1 | [7] 0.993 | [8] 1.04 | [9] 1 | [10] 1

CC(C)CCCCCCc1ccc(O)cc1
inactive: [1] 0.981 | [2] 1.03 | [3] 1.03 | [4] 1.01 | [5] 0.923 | [6] 0.992 | [7] 0.965 | [8] 1.03 | [9] 1.07 | [10] 0.979

C=CCc1ccc(OC)c(OC)c1
inactive: [1] 1.02 | [2] 1.04 | [3] 0.998 | [4] 1.06 | [5] 1.01 | [6] 1.03 | [7] 1.04 | [8] 1.11 | [9] 0.984 | [10] 1.03

CN(C)C(=O)Nc1ccccc1
inactive: [1] 0.854 | [2] 1.03 | [3] 0.981 | [4] 1 | [5] 1.07 | [6] 0.994 | [7] 0.978 | [8] 1.01 | [9] 1.01 | [10] 0.984

CC(C)(C)Nc1nc(N)nc(Cl)n1
inactive: [1] 1.06 | [2] 0.991 | [3] 0.997 | [4] 0.993 | [5] 0.991 | [6] 0.979 | [7] 0.962 | [8] 0.982 | [9] 0.997 | [10] 0.998

CN(C)C(=O)Nc1cc(C(C)(C)C)on1
inactive: [1] 0.918 | [2] 1.01 | [3] 0.997 | [4] 1.01 | [5] 0.998 | [6] 0.995 | [7] 1.01 | [8] 1.01 | [9] 0.987 | [10] 0.989

CCc1cccc(C)c1N(C(=O)C(=O)O)C(C)COC (stereo not given)
inactive: [1] 0.949 | [2] 1.03 | [3] 0.97 | [4] 1.02 | [5] 1.1 | [6] 1.03 | [7] 1.03 | [8] 1.03 | [9] 1.03 | [10] 1.04

CCOc1ccc(C2(C(=O)OC(C#N)c3cccc(Oc4ccccc4)c3)CC2(Cl)Cl)cc1 (stereo not given)
inactive: [1] 1.08 | [2] 0.968 | [3] 1.02 | [4] 0.94 | [5] 1.04 | [6] 0.993 | [7] 0.957 | [8] 0.911 | [9] 1.01 | [10] 0.982

COC(=O)CC(NC(=O)[C@@H](NC(=O)OC(C)C)C(C)C)c1ccc(Cl)cc1 (stereo not given in full)
inactive: [1] 1.08 | [2] 0.934 | [3] 0.991 | [4] 1.02 | [5] 1.34 | [6] 0.981 | [7] 0.934 | [8] 1.01 | [9] 1.01 | [10] 0.963

[O-][n+]1nc(-n2ccnc2)nc2ccc(Cl)cc21
inactive: [1] 0.972 | [2] 1.07 | [3] 1 | [4] 1.05 | [5] 0.911 | [6] 0.99 | [7] 1.04 | [8] 0.974 | [9] 0.957 | [10] 0.964

COc1cc(Cl)ccc1Oc1ccc(Cl)cc1Cl
inactive: [1] 1.03 | [2] 0.902 | [3] 0.933 | [4] 0.948 | [5] 0.93 | [6] 0.984 | [7] 0.98 | [8] 0.872 | [9] 1.01 | [10] 1.01

COC(=O)C(C)Oc1ccc(Cl)cc1Cl (stereo not given)
inactive: [1] 0.964 | [2] 1.05 | [3] 1 | [4] 1.05 | [5] 0.849 | [6] 1.01 | [7] 1.05 | [8] 1 | [9] 1.03 | [10] 0.987

CCN(CC)C(=O)c1cccc(C)c1
inactive: [1] 1.03 | [2] 0.985 | [3] 1.03 | [4] 1.05 | [5] 1.05 | [6] 0.975 | [7] 0.998 | [8] 1.02 | [9] 0.982 | [10] 0.952

CCCCOC(=O)COc1ccc(Cl)cc1Cl
inactive: [1] 1.06 | [2] 0.975 | [3] 1.02 | [4] 0.996 | [5] 1.09 | [6] 0.987 | [7] 1.02 | [8] 0.965 | [9] 0.999 | [10] 0.957

CC(C)OC(=O)[C@@H](C)N(C(=O)c1ccccc1)c1ccc(F)c(Cl)c1
inactive: [1] 0.996 | [2] 0.961 | [3] 0.99 | [4] 1.02 | [5] 0.99 | [6] 0.984 | [7] 1.04 | [8] 1.01 | [9] 0.978 | [10] 0.954

CCCCCCCCCC[N+](C)(C)Cc1ccccc1.[Cl-]
inactive: [1] 0.987 | [2] 0.962 | [3] 0.987 | [4] 0.979 | [5] 1.21 | [6] 0.996 | [7] 0.896 | [8] 0.866 | [9] 0.921 | [10] 0.848

C=C1C[C@]23C[C@@]1(O)CC[C@H]2[C@@]12C=C[C@H](O)[C@@](C)(C(=O)O1)[C@H]2[C@@H]3C(=O)O
inactive: [1] 1.24 | [2] 0.966 | [3] 0.999 | [4] 0.921 | [5] 1.01 | [6] 1.02 | [7] 0.947 | [8] 0.915 | [9] 0.931 | [10] 0.95

CC(C)CNC(=O)N1CCNC1=O
inactive: [1] 1.09 | [2] 0.975 | [3] 1.02 | [4] 0.96 | [5] 1.18 | [6] 1.02 | [7] 1.02 | [8] 1.04 | [9] 1.04 | [10] 1.08

CCCCCCC(C)OC(=O)COc1nc(F)c(Cl)c(N)c1Cl (stereo not given)
inactive: [1] 0.94 | [2] 0.885 | [3] 0.874 | [4] 1 | [5] 0.699 | [6] 0.97 | [7] 0.874 | [8] 0.848 | [9] 0.952 | [10] 0.928

CCOC(=O)C(C)Oc1ccc(Oc2cnc3cc(Cl)ccc3n2)cc1 (stereo not given)
inactive: [1] 1.01 | [2] 0.978 | [3] 0.953 | [4] 0.942 | [5] 1.01 | [6] 0.992 | [7] 0.932 | [8] 1.06 | [9] 1.03 | [10] 1.02

CCOC(=O)/C(Cl)=C/c1cc(N2C(=O)C3=C(CCCC3)C2=O)ccc1Cl
inactive: [1] 0.947 | [2] 0.97 | [3] 0.934 | [4] 0.99 | [5] 0.834 | [6] 0.924 | [7] 0.937 | [8] 0.912 | [9] 1.03 | [10] 1.03

c1ccc2c(c1)Cc1ccccc1-2
inactive: [1] 1.04 | [2] 1.02 | [3] 1 | [4] 1.03 | [5] 1.04 | [6] 1 | [7] 1 | [8] 0.925 | [9] 1.01 | [10] 1.01

O=[N+](Nc1ccccc1)c1ccccc1
inactive: [1] 0.945 | [2] 0.972 | [3] 0.966 | [4] 0.997 | [5] 1.08 | [6] 0.991 | [7] 0.988 | [8] 0.934 | [9] 1 | [10] 0.965

NC(=O)Cc1cccc2ccccc12
inactive: [1] 1.01 | [2] 1 | [3] 1.03 | [4] 0.988 | [5] 1.15 | [6] 1.03 | [7] 1.01 | [8] 0.977 | [9] 1.01 | [10] 0.981

CCc1cccc(C)c1N(COC(C)C)C(=O)CCl
inactive: [1] 1.07 | [2] 1 | [3] 1.01 | [4] 1.03 | [5] 0.998 | [6] 0.993 | [7] 1.04 | [8] 1.02 | [9] 0.956 | [10] 1.03
